Assay results published in PubChem BioAssay (NCATS).
Values joined by “and” are separate entries in the source; they are usually repeats but may differ in a detail not shown here. Equal entries are not always repeated. Results filed as inconclusive are left out. Active and inactive are the calls of the source. Unless noted, calls come from the whole dose curve; as a rule, active = well fitted curve in the direction sought with a large enough effect; inconclusive = small, poorly fitted or top-dose-only effect, or another doubt; inactive = no such curve, though single readings can be large; an effect the other way counts as inactive or inconclusive.

Key:
[1] = AP1 Signaling Pathway (AID 357; active = well fitted curve in either direction with a large enough effect, not every such curve was filed as active;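 note: ME-180 reporter cells stimulated with EGF at its EC50 level; % is set by controls: 0 for no effect and ±100 for the full control effect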); details: ME-180 AP-1-bla reporter, EGF-induced, beta-lactamase ratio, 5 h; at 38 µM (top of the series)
Summary of the method: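 Read-out was the 460nm/530nm emission ratio (excitation 405nm) after CCF4 loading for 2.5 hours at room temperature. Cells carried an AP-1-driven beta-lactamase reporter, were stimulated with EC50 EGF plus compound for 5 hours, and AC50 values came from titrations.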

[2] = target: Cytochrome P450 1A2 (Homo sapiens) (UniProt P05177); assay: p450-cyp1a2 (AID 410; calls by dose curve; note: potency is the fitted concentration of half-maximal effect)
Cytochrome P450 1A2 (Homo sapiens), sequence (P05177 whole entry, looked up): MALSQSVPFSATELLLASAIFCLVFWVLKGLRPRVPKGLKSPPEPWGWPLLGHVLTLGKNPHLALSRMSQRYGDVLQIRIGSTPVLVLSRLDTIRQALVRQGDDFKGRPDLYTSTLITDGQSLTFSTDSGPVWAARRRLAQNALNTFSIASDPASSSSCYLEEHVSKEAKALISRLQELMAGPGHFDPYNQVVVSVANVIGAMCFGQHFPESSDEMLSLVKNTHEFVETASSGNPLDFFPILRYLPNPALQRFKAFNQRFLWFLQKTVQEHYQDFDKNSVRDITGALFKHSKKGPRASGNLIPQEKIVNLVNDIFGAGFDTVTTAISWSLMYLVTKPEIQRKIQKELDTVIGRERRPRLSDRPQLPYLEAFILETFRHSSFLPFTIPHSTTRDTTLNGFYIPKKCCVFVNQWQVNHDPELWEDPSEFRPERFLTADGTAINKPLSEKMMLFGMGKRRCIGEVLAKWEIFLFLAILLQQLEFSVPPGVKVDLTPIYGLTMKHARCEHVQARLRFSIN
Summary of the method: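 Inhibition was calculated relative to 57 uM furafylline (full inhibition). The reaction used human CYP1A2 at 20nM with Luciferin-ME at its Km, 100uM, driven by an NADPH-regenerating system for 60 min at room temperature.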

[3] = NFAT Signaling Pathway (AID 444; active = well fitted curve in either direction with a large enough effect, not every such curve was filed as active;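 note: carbachol stimulus at about its EC50 of 1 µM final; % is set by controls: 0 for no effect and ±100 for the full control effect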); details: Jurkat NFAT-bla M1, carbachol, beta-lactamase ratio, 5 h; at 38 µM (top of the series)
Summary of the method: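 Jurkat cells carrying an NFAT-driven β-lactamase reporter and co-transfected muscarinic M1 receptor were treated with compound plus carbachol (1 uM final, an EC50 level) for 5 h at 37 °C. CCF4 loading followed for 1 h at RT; 460/530 nm ratio gave %activity.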

[4] = target: Glucocorticoid receptor (Homo sapiens) (UniProt P04150); assay: GR-GFP Redistribution (AID 450;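 active = compounds whose dose series gives a full or clear partial fitted curve of increased nuclear translocation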; note: potency is the fitted concentration of half-maximal effect); details: U2OS GR-GFP nuclear translocation, laser cytometry, 2 h
Glucocorticoid receptor (Homo sapiens), sequence (P04150 whole entry, looked up, the tested form may be a part): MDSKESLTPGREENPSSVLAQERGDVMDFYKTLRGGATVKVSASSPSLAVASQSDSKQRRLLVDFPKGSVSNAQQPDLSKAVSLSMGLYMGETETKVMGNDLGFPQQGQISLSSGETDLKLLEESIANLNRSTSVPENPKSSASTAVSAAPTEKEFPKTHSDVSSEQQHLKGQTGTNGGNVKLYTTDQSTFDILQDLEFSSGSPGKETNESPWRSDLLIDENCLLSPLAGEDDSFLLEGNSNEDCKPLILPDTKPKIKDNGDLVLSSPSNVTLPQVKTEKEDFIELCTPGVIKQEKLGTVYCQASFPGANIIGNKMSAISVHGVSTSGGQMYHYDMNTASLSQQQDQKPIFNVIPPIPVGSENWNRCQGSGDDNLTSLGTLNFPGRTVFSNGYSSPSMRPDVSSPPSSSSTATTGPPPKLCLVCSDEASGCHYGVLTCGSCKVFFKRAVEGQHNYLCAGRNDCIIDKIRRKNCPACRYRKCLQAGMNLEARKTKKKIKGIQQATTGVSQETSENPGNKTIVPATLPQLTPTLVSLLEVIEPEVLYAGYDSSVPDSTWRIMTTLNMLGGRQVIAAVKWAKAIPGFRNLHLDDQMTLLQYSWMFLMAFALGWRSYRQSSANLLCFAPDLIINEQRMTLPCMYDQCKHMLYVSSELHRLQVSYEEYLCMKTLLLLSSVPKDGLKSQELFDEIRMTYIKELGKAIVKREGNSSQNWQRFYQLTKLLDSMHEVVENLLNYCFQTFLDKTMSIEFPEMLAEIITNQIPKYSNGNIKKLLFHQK

[5] = target: Glucocorticoid receptor (Homo sapiens) (UniProt P04150); assay: GR-EFC Redistribution (AID 451; calls by dose curve; note: potency is the fitted concentration of half-maximal effect); details: CHO-K1 GR-EFC translocation, beta-gal luminescence, 2 h
Summary of the method: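 CHO-K1 cells stably expressing nuclear-localized β-gal enzyme acceptor and GR fused C-terminally to the enzyme donor fragment; ligand-driven nuclear translocation restores β-gal by complementation. Compounds titrated up to 46 uM final, 2 h at 37 °C; luminescence read.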

[6] = target: Mitogen-activated protein kinase 10 (Mus musculus) (UniProt Q61831); assay: JNK3 AlphaScreen Assay (AID 530; active = well fitted curve in either direction with a large enough effect, not every such curve was filed as active;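 note: kinase came from lysate of stimulated human HepG2 cells; signal reports phosphorylation of biotinylated GST-cJun 1-79 at Ser73 with 10 µM ATP; % is set by controls: 0 for no effect and ±100 for the full control effect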)
Summary of the method: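 JNK3 came from HepG2 lysates pre-activated with IL-1beta and TNF-alpha and phosphorylated biotinylated GST-cJun (1-79) at 10 uM ATP, pH 7.6, room temperature. Compounds were titrated. AlphaScreen signal used anti-phospho-cJun (Ser73) antibody.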

[7] = target: 3',5'-cyclic-AMP phosphodiesterase 4B (Homo sapiens) (UniProt Q07343); assay: qHTS Assay for Inhibitors of PDE-IV (AID 607; active = well fitted activation curve with a large enough effect in the main read-out, with a control signal flat, not every such curve was filed as active; note: % of control where 0% means no effect)
3',5'-cyclic-AMP phosphodiesterase 4B (Homo sapiens), sequence (Q07343 whole entry, looked up): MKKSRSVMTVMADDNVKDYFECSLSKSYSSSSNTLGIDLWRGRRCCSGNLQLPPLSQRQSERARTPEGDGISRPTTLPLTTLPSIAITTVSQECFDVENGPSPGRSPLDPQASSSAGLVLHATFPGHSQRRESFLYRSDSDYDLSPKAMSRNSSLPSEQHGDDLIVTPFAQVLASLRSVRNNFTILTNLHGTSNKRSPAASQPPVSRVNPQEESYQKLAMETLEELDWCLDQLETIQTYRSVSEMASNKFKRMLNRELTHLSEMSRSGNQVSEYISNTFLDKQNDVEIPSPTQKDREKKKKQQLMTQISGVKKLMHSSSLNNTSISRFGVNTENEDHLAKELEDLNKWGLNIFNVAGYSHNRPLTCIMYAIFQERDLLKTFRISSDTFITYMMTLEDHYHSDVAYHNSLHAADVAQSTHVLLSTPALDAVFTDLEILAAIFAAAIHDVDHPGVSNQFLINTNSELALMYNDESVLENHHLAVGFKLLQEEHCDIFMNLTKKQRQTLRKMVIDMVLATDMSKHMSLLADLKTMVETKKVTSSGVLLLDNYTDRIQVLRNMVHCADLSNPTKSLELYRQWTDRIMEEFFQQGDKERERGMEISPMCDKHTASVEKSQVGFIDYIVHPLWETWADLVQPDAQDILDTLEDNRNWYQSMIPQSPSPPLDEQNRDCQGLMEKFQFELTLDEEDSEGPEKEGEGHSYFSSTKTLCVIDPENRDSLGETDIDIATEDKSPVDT
Summary of the method: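 ACTOne HEK293 cells carry a modified cAMP-gated CNG channel and express endogenous PDE4; plated 1000 cells/well, compounds up to 22.9 uM final. Membrane-potential dye fluorescence (ex 535/em 590) was read; parental cells received 10 uM forskolin + 100 uM RO 20-1724.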

[8] = target: Guanine nucleotide-binding protein G(i) subunit alpha-1 (Homo sapiens) (UniProt P63096); assay: qHTS Assay for Inhibitors of RGS12 GoLoco Motif Activity (Green Fluorophore) (AID 879);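 note: 0% = labeled peptide with Gαi1 and full inhibition = labeled peptide alone without protein; negative values mean loss of peptide binding seen as reduced polarization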
Guanine nucleotide-binding protein G(i) subunit alpha-1 (Homo sapiens), sequence (P63096 whole entry, looked up): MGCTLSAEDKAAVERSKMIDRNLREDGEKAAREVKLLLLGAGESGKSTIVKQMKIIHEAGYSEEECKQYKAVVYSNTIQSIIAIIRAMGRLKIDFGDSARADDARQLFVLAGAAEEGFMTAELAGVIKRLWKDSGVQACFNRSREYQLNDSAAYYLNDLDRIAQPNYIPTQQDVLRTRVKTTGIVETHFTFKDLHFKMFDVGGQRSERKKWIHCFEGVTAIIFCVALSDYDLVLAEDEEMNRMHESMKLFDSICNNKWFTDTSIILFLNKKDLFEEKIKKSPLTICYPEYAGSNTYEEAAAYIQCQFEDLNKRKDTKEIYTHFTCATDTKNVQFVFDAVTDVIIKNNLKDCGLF
Summary of the method: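 Fluorescence polarization assay: 50 nM Gαi1 with 10 nM FITC-labeled RGS12 GoLoco peptide in 10 mM Tris pH 7.5, 150 mM NaCl, 0.1 mM GDP, 0.05% NP40, 10 min at room temperature with compound.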

[9] = target: Cytochrome P450 2C9 (Homo sapiens) (UniProt P11712); assay: qHTS Assay for Inhibitors and Substrates of Cytochrome P450 2C9 (AID 883); note: potency is the fitted concentration of half-maximal effect; nearly all actives have a fitted effect of over 60% in size
Cytochrome P450 2C9 (Homo sapiens), sequence (P11712 whole entry, looked up): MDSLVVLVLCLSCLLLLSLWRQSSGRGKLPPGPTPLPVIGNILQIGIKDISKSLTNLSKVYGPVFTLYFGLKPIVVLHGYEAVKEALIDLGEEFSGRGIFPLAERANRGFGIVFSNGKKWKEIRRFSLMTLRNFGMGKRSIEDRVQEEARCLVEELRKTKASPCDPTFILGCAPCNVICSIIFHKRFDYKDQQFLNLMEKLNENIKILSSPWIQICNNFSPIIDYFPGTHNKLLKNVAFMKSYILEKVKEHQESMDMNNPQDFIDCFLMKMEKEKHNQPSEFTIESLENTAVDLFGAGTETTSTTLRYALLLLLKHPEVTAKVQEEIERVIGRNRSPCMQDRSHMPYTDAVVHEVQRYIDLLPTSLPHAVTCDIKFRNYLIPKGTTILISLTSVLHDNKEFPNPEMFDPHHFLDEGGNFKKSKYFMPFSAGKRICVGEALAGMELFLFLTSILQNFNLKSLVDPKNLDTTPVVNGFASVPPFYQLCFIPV
Summary of the method: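 CYP2C9 deoxyluciferin hydroxylation, 37C, 60 min with NADPH regeneration; 10nM enzyme, 100uM Luciferin-H (KM). Glo detection reagent stopped reaction; luminescence normalized to sulphaphenazole (57uM) full inhibition.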

[10] = target: Cytochrome P450 3A4 (Homo sapiens) (UniProt P08684); assay: qHTS Assay for Inhibitors and Substrates of Cytochrome P450 3A4 (AID 884); note: potency is the fitted concentration of half-maximal effect; nearly all actives have a fitted effect of over 50% in size
Cytochrome P450 3A4 (Homo sapiens), sequence (P08684 whole entry, looked up): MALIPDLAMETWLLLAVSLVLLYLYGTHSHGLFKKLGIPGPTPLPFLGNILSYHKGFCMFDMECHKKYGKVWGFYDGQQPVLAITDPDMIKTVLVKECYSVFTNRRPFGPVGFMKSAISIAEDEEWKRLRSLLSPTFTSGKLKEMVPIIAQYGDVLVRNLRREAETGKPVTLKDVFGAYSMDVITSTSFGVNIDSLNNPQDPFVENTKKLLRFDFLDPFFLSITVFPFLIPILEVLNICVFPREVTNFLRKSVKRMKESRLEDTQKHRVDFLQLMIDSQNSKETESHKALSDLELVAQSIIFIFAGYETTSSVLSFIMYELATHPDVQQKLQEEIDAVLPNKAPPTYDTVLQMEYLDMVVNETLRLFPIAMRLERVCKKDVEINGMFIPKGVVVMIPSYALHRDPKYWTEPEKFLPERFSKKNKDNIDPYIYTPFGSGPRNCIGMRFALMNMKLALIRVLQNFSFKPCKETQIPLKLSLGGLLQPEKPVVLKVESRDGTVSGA
Summary of the method: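 20 nM human CYP3A4 with 25 uM Luciferin-PPXE (at KM) in 200 mM KPO4, preincubated 10 min with compound; NADPH regeneration started a 60 min RT reaction. Luciferin detected by luminescence, normalized to 57 uM ketoconazole as full inhibition.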

[11] = target: Cytochrome P450 3A4 (Homo sapiens) (UniProt P08684); assay: qHTS Assay for Activators of Cytochrome P450 3A4 (AID 885); note: nearly all actives have a fitted effect of over 65% in size
Summary of the method: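 20nM CYP3A4 + 25uM Luciferin-PPXE (=KM), 200mM KPO4; cpd 10 min RT; NADPH regen, 60 min RT; stop w/ detection buffer, 20 min; luminescence. Normalized to 57 uM ketoconazole.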

[12] = qHTS Assay for Identification of Small Molecule Antagonists for NFkB Signaling Pathway (AID 895; active = well fitted inhibition curve with a large enough effect in the signal ratio, with a control signal flat, not every such curve was filed as active; the % refers to the signal ratio; note: % is set by controls: 0 for no effect and ±100 for the full control effect)
Summary of the method: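 NFkB-bla ME-180 cervical carcinoma cells with beta-lactamase reporter under NFkB response element; compounds added, then TNF alpha at 10 pM final (EC50), 5 h at 37 C. LiveBLAzer substrate 2 h, room temperature; emission 460/530 nm at 405 nm excitation.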

[13] = target: Cytochrome P450 2C19 (Homo sapiens) (UniProt P33261); assay: qHTS Assay for Inhibitors and Substrates of Cytochrome P450 2C19 (AID 899); note: potency is the fitted concentration of half-maximal effect; nearly all actives have a fitted effect of over 60% in size
Summary of the method: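 In 50mM KPO4, the reaction held 5nM enzyme and KM-level (10uM) Luciferin-H EGE; it ran 60 min at 37C after NADPH regeneration and a 10 min compound preincubation. Luminescence values were scaled to 57uM ketoconazole as complete inhibition.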

[14] = Confirmation and Secondary Assay for Modulators of Hemoglobin Beta Chain Splicing at IVS2 654 locus (AID 910);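 note: per-well total GFP intensity by laser scanning cytometry after 2-day treatment; % of control where 0% means no effect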
Summary of the method: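 HeLa cells stably carrying EGFP interrupted by mutant beta-globin IVS2-654 intron (CMV-driven) were treated with compound for 2 days at 37C; corrected splicing was scored as total peak GFP intensity per well (488 nm excitation, 500-520 nm emission).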

[15] = qHTS Assay for Identification of Small Molecule Agonists for Hypoxia Response Element Signaling Pathway (AID 914; active = well fitted activation curve with a large enough effect in the signal ratio, with a control signal flat, not every such curve was filed as active; the % refers to the signal ratio; note: % of control where 0% means no effect); details: ME-180 (cervical carcinoma) HRE-bla reporter, beta-lactamase ratio, CoCl2, 17 h; hits give high values
Summary of the method: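 Compounds in a titration series were added to ME-180 reporter cells alongside an EC50 level of CoCl2. After 17 hours, beta-lactamase activity was read as the 460nm/530nm emission ratio of CCF4, giving AC50 values.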

[16] = Confirmation and Secondary Assay for Modulators of Hemoglobin Beta Chain Splicing at IVS2 705 locus (AID 930);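 note: HeLa cells stably expressing the EGFP-705 splicing reporter; GFP fluorescence per well restored by corrected splicing of the IVS2-705 intron in EGFP; % of control where 0% means no effect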
Summary of the method: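 Assay measures total GFP intensity per well in HeLa EGFP-705 cells after 2 days with compound; mis-splicing normally truncates EGFP, so fluorescence indicates corrected splicing.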

[17] = target: Pyruvate kinase (Leishmania mexicana) (UniProt Q27686); assay: qHTS Validation Assay for Inhibitors of Leishmania Mexicana Pyruvate Kinase (AID 945);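 note: 0% = DMSO only neutral control wells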
Pyruvate kinase (Leishmania mexicana), sequence (Q27686 2-499 E452W): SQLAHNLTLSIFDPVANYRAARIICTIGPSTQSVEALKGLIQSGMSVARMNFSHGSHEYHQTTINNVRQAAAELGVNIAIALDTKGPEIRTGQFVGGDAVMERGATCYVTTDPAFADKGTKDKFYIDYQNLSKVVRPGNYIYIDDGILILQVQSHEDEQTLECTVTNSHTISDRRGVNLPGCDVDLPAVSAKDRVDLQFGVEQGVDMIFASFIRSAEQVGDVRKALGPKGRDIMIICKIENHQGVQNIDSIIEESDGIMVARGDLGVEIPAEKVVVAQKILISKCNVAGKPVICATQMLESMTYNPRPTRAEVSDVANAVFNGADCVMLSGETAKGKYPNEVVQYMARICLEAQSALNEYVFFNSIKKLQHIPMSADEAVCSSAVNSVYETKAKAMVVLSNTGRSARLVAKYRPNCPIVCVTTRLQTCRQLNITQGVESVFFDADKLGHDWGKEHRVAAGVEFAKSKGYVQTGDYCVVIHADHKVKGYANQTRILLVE
Summary of the method: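 Pyruvate kinase activity of E451W LmPYK (0.2 nM) was followed as ATP output after 1 h at room temperature with 0.5 mM PEP and 0.1 mM ADP, detected by PKLight luminescence.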

[18] = target: Pyruvate kinase PKM (Homo sapiens) (UniProt P14618); assay: qHTS Assay for Activators of Human Muscle Pyruvate Kinase (AID 954; active = well fitted curve in the direction sought with a large enough effect, not every such curve was filed as active;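 note: 0% = uninhibited enzyme and -100% = no enzyme or full thiadiazolimine inhibition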)
Pyruvate kinase PKM (Homo sapiens), sequence (P14618 whole entry, looked up): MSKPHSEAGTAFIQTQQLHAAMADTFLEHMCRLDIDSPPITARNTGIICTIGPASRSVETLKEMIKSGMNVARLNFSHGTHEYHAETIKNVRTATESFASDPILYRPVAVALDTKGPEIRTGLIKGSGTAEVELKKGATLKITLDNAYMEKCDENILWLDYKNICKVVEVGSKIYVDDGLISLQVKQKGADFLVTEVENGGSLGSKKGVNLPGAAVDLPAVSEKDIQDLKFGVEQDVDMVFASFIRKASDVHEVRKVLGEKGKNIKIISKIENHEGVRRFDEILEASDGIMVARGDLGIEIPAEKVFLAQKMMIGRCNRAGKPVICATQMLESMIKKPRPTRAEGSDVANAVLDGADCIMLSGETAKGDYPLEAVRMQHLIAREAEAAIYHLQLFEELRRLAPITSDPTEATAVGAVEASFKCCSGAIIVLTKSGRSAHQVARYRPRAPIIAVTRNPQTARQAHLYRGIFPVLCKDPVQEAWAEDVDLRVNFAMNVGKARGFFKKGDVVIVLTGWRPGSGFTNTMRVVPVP
Summary of the method: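 Luminescence from a luciferase ATP-detection/stop reagent reported PKM2 activity. Reactions contained 0.1 nM purified human enzyme, 0.5 mM PEP, 0.1 mM ADP and 7 mM MgCl2 at pH 7.2, run 1 h at RT.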

[19] = target: Alpha-galactosidase A (Homo sapiens) (UniProt P06280); assay: Counterscreen for Glucocerebrosidase Inhibitors: qHTS Assay for Human alpha-Galactosidase at pH 4.5 (AID 992); note: 0% is about no effect
Alpha-galactosidase A (Homo sapiens), sequence (P06280 whole entry, looked up): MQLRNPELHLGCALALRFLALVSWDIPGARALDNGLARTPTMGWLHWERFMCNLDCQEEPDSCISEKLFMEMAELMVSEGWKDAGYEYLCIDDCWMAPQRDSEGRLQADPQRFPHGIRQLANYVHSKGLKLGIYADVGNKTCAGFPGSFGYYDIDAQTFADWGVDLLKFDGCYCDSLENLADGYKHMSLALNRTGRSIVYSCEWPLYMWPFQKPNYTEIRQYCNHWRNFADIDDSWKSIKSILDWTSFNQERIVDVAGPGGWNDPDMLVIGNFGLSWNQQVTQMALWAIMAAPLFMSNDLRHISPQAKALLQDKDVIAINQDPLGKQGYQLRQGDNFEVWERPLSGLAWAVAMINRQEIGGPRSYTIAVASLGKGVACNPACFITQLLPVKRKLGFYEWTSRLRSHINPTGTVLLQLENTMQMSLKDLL
Summary of the method: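 Enzyme at 2 nM final was combined with compound (0.7 nM to 77 uM) and 80 uM 4-methylumbelliferyl alpha-D-galactopyranoside in 50 mM citric acid, 0.005% Tween-20, pH 4.5. After 20 min at room temperature, fluorescence was read (Ex 365/Em 440 nm); AC50 came from Hill fits.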

[20] = target: alpha-glucosidase (Oryza sativa, rice) (UniProt Q653V4); assay: Counterscreen for Glucocerebrosidase Inhibitors: qHTS Assay for Rice alpha-Glucosidase at pH 5.0 (AID 997);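 note: 0% = full activity with enzyme and -100% = basal without enzyme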
Summary of the method: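 Rice alpha-glucosidase (4 nM final) with 400 uM 4-methylumbelliferyl-alpha-D-glucopyranoside in citrate buffer pH 5.0, 20 min at room temperature, stopped at pH 10; fluorescence 365/440 nm, compounds 0.7 nM–77 uM, AC50 from Hill fits.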

NCCCCCCNS(=O)(=O)c1cccc2c(Cl)cccc12
inactive: activity change, negative = inhibition [1] 7.92% | activity change, negative = inhibition [3] -4.09% | Potency [4] > 46 µM | Potency [5] > 46 µM | Potency [6] | Potency [7] | outcome [8] | Potency [11] | Potency [12] | outcome [14] | activation [15] -27.9% | outcome [16] | Potency [17] | outcome [18] | outcome [19] | outcome [20]
active: Potency [2] 7.94 µM and 1.26 µM | Potency [9] 3.16 µM | Potency [10] 3.98 µM and 2.51 µM | Potency [13] 0.199 µM
